In PubChem BioAssay AID1159580 (chemical genetic matrix, 2015):
Out of some 5,500 compounds screened, about 2,000 (36%) were called active. Not shown: some 18% with an inconclusive outcome. No stated cut-off is given here; in the data, active means normalized growth mostly below about 0.91 (no sharp cut-off); inconclusive means no clear call, values can overlap the other calls; inactive means mostly above about 0.92. This is one part of the list.

Assay: chemical genetic growth profiling, strain panel (AID 1159580);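 further: tested at 20 µM; growth read once vehicle control cultures reached saturation at 30 °C; 1 = growth at the plate median or of vehicle wells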
Details: S. cerevisiae deletion strains, growth OD

Measured: normalized growth

CO/N=C(/C(=O)N[C@@H]1C(=O)N2C(C(=O)O)=C(CSc3nc(=O)c(O)nn3C)CSC12)c1csc(N)n1 (stereo partly specified)
inactive: locus YAL013W, strain DEP1, stronger effect = lower value 1 | locus YAL040C, strain CLN3, stronger effect = lower value 1 | locus YCL061C, strain MRC1 (second series), stronger effect = lower value 1 | locus YER002W, strain NOP16, stronger effect = lower value 1.01 | locus YGR078C, strain PAC10, stronger effect = lower value 1.01 | locus YJR075W, strain HOC1, stronger effect = lower value 1 | locus YNL175C, strain NOP13, stronger effect = lower value 1.01 | locus YNL197C, strain WHI3, stronger effect = lower value 1.01 | locus YNL224C, strain SQS1, stronger effect = lower value 1 | locus YOR083W, strain WHI5 (second series), stronger effect = lower value 1 | locus YPL055C, strain LGE1, stronger effect = lower value 1.01

CO/N=C(\C(=O)NC1C(=O)N2C(C(=O)OC(C)OC(C)=O)=C(COC(N)=O)CSC12)c1ccco1 (stereo unspecified)
inactive: locus YAL021C, strain ccr4, stronger effect = lower value 0.994 | locus YAL026C, strain drs2, stronger effect = lower value 0.996 | locus YAL030W, strain snc1, stronger effect = lower value 0.998 | locus YBL061C, strain skt5, stronger effect = lower value 0.992 | locus YBR009C, strain hhf1, stronger effect = lower value 0.994 | locus YBR023C, strain chs3, stronger effect = lower value 0.988 | locus YBR171W, strain sec66, stronger effect = lower value 0.983 | locus YBR231C, strain swc5, stronger effect = lower value 1 | locus YBR279W, strain paf1, stronger effect = lower value 0.991 | locus YCL011C, strain gbp2, stronger effect = lower value 0.997 | locus YCL016C, strain dcc1, stronger effect = lower value 0.985 | locus YCL061C, strain MRC1, stronger effect = lower value 0.99 | locus YCL069W, strain vba3, stronger effect = lower value 0.989 | locus YCR088W, strain abp1, stronger effect = lower value 0.994 | locus YDL005C, strain med2, stronger effect = lower value 0.985 | locus YDL040C, strain nat1, stronger effect = lower value 0.995 | locus YDR001C, strain nth1, stronger effect = lower value 1 | locus YDR069C, strain doa4, stronger effect = lower value 0.994 | locus YDR137W, strain rgp1, stronger effect = lower value 0.996 | locus YDR159W, strain sac3, stronger effect = lower value 0.996 | locus YDR195W, strain ref2 0.985 | locus YDR297W, strain sur2, stronger effect = lower value 1 | locus YDR334W, strain swr1, stronger effect = lower value 1 | locus YDR335W, strain msn5, stronger effect = lower value 0.996 | locus YDR392W, strain spt3, stronger effect = lower value 0.993 | locus YEL003W, strain gim4, stronger effect = lower value 0.998 | locus YEL037C, strain rad23, stronger effect = lower value 0.997 | locus YEL061C, strain CIN8 (second series), stronger effect = lower value 0.999 | locus YER015W, strain faa2, stronger effect = lower value 1 | locus YER016W, strain bim1, stronger effect = lower value 0.99 | locus YER111C, strain swi4, stronger effect = lower value 0.986 | locus YER155C, strain BEM2 (second series), stronger effect = lower value 0.991 | locus YFR010W, strain ubp6, stronger effect = lower value 0.998 | locus YGL167C, strain pmr1, stronger effect = lower value 0.989 | locus YGL173C, strain kem1, stronger effect = lower value 0.985 | locus YGL227W, strain vid30, stronger effect = lower value 0.981 | locus YGL240W, strain doc1, stronger effect = lower value 1.01 | locus YGL253W, strain hxk2, stronger effect = lower value 1 | locus YHR013C, strain ard1, stronger effect = lower value 0.998 | locus YHR027C, strain rpn1, stronger effect = lower value 0.994 | locus YHR030C, strain SLT2, stronger effect = lower value 1.03 | locus YHR079C, strain IRE1, stronger effect = lower value 1.05 | locus YHR142W, strain chs7, stronger effect = lower value 0.99 | locus YJL092W, strain hpr5, stronger effect = lower value 0.993 | locus YJL095W, strain BCK1 (second series), stronger effect = lower value 0.997 | locus YJL095W, strain BCK1, stronger effect = lower value 1.01 | locus YJL115W, strain asf1, stronger effect = lower value 0.996 | locus YJL129C, strain trk1, stronger effect = lower value 0.987 | locus YJL154C, strain vps35, stronger effect = lower value 1.01 | locus YJL164C, strain tpk1, stronger effect = lower value 0.996 | locus YJL166W, strain qcr8, stronger effect = lower value 0.996 | locus YJL187C, strain SWE1, stronger effect = lower value 1 | locus YJR066W, strain TOR1, stronger effect = lower value 0.989 | locus YKL160W, strain elf1, stronger effect = lower value 0.997 | locus YKR026C, strain gcn3, stronger effect = lower value 0.983 | locus YKR091W, strain srl3, stronger effect = lower value 0.998 | locus YLL001W, strain dnm1, stronger effect = lower value 0.981 | locus YLL026W, stronger effect = lower value 0.991 | locus YLL041C, strain sdh2, stronger effect = lower value 0.993 | locus YLR027C, strain aat2, stronger effect = lower value 0.992 | locus YLR113W, strain HOG1, stronger effect = lower value 1 | locus YLR221C, strain rsa3, stronger effect = lower value 0.995 | locus YLR258W, strain gsy2, stronger effect = lower value 0.995 | locus YLR262C, strain YPT6 (second series), stronger effect = lower value 0.985 | locus YLR320W, strain mms22, stronger effect = lower value 0.986 | locus YLR342W, strain FKS1, stronger effect = lower value 0.988 | locus YLR357W, strain rsc2, stronger effect = lower value 1.02 | locus YLR370C, strain arc18, stronger effect = lower value 0.987 | locus YLR384C, strain iki3, stronger effect = lower value 1 | locus YML120C, strain ndi1, stronger effect = lower value 0.996 | locus YMR058W, strain fet3, stronger effect = lower value 0.996 | locus YMR125W, strain sto1, stronger effect = lower value 0.985 | locus YMR129W, stronger effect = lower value 0.995 | locus YMR205C, strain PFK2, stronger effect = lower value 0.991 | locus YMR231W, strain pep5, stronger effect = lower value 0.989 | locus YNL071W, strain lat1, stronger effect = lower value 1 | locus YNL183C, strain NPR1, stronger effect = lower value 0.99 | locus YNL209W, strain ssb2, stronger effect = lower value 0.995 | locus YNL248C, strain rpa49, stronger effect = lower value 0.987 | locus YNL322C, strain KRE1 (second series), stronger effect = lower value 0.99 | locus YNR049C, strain mso1, stronger effect = lower value 0.992 | locus YOR001W, strain rrp6, stronger effect = lower value 0.999 | locus YOR070C, strain gyp1, stronger effect = lower value 0.929 | locus YOR080W, strain dia2, stronger effect = lower value 1 | locus YOR083W, strain WHI5, stronger effect = lower value 0.996 | locus YOR106W, strain vam3, stronger effect = lower value 0.988 | locus YOR231W, strain MKK1, stronger effect = lower value 1.04 | locus YOR265W, strain rbl2, stronger effect = lower value 0.991 | locus YOR270C, strain vph1, stronger effect = lower value 1 | locus YOR290C, strain snf2, stronger effect = lower value 1 | locus YPL051W, strain arl3, stronger effect = lower value 0.999 | locus YPL078C, strain atp4, stronger effect = lower value 0.995 | locus YPL106C, strain sse1, stronger effect = lower value 0.981 | locus YPL240C, strain hsp82, stronger effect = lower value 0.994 | locus YPL256C, strain CLN2, stronger effect = lower value 1.07
